# Legend:
# [1] = molecular target: T1, Aurora kinase A (Homo sapiens) (UniProt O14965); settings: at 1 µM;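 note: values are mean percent inhibition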
# T1 sequence (whole entry): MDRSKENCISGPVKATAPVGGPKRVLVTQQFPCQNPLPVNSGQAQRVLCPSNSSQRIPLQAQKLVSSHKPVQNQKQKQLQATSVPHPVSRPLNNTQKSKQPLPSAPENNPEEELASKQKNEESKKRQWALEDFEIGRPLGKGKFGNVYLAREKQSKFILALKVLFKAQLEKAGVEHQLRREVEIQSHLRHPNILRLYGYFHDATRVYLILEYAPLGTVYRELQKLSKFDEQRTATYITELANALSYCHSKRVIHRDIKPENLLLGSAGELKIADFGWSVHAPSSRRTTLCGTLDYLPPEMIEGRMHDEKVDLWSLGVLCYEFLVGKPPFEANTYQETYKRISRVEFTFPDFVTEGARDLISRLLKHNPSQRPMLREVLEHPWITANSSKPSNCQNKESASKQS
# [2] = molecular target: Aurora kinase B (Homo sapiens) (UniProt Q96GD4); settings: at 0.1 µM
# [3] = molecular target: Aurora kinase B (Homo sapiens) (UniProt Q96GD4); settings: at 1 µM
# [4] = molecular target: T2, Aurora kinase C (Homo sapiens) (UniProt Q9UQB9); settings: at 0.1 µM
# T2 sequence (whole entry): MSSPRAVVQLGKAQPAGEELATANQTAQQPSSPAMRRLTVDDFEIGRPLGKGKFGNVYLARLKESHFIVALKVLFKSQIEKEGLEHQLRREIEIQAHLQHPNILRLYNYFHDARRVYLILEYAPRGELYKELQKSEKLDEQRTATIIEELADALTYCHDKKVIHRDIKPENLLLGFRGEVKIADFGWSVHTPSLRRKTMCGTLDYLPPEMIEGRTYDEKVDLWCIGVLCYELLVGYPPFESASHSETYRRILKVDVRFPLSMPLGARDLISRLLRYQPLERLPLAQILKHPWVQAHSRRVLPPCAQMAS
# [5] = molecular target: T2, Aurora kinase C (Homo sapiens); settings: at 1 µM
# [6] = molecular target: Serine/threonine-protein kinase 10 (Homo sapiens) (UniProt O94804); settings: at 0.1 µM
# [7] = molecular target: Serine/threonine-protein kinase 10 (Homo sapiens) (UniProt O94804); settings: at 1 µM
# [8] = molecular target: T3, Mitogen-activated protein kinase kinase kinase kinase 2 (Homo sapiens) (UniProt Q12851); settings: at 0.1 µM
# T3 sequence (whole entry): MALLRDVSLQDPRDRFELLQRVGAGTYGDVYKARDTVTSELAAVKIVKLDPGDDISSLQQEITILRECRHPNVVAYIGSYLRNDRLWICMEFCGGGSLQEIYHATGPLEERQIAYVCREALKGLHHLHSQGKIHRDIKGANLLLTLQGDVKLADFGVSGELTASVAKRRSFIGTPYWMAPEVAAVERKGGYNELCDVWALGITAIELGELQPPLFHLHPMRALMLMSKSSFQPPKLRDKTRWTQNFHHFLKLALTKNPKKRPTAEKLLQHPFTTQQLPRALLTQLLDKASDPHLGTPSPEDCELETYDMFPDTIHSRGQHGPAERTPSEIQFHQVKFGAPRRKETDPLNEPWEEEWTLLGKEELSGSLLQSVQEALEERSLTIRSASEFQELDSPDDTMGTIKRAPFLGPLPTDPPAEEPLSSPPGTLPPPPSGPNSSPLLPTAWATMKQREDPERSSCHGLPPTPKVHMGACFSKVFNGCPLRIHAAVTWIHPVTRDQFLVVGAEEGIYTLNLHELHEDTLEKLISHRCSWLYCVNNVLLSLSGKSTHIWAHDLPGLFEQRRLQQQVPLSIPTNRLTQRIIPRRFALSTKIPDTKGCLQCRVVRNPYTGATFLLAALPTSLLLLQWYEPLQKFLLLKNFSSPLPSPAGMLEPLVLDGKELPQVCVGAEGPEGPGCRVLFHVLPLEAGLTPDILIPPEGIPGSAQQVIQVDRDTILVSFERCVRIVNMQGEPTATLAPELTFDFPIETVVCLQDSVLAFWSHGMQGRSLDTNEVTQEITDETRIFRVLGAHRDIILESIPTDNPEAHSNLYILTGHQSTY
# [9] = molecular target: T3, Mitogen-activated protein kinase kinase kinase kinase 2 (Homo sapiens); settings: at 1 µM
# [10] = molecular target: Mitogen-activated protein kinase kinase kinase kinase 4 (Homo sapiens) (UniProt O95819); settings: at 0.1 µM
# [11] = molecular target: Mitogen-activated protein kinase kinase kinase kinase 4 (Homo sapiens) (UniProt O95819); settings: at 1 µM
# [12] = molecular target: Dual specificity mitogen-activated protein kinase kinase 1 (Homo sapiens) (UniProt Q02750); settings: at 0.1 µM
# [13] = molecular target: Dual specificity mitogen-activated protein kinase kinase 1 (Homo sapiens) (UniProt Q02750); settings: at 1 µM
# [14] = molecular target: Misshapen-like kinase 1 (Homo sapiens) (UniProt Q8N4C8); settings: at 0.1 µM
# [15] = molecular target: Misshapen-like kinase 1 (Homo sapiens) (UniProt Q8N4C8); settings: at 1 µM
# [16] = molecular target: T4, Serine/threonine-protein kinase 4 (Homo sapiens) (UniProt Q13043); settings: at 0.1 µM
# T4 sequence (whole entry): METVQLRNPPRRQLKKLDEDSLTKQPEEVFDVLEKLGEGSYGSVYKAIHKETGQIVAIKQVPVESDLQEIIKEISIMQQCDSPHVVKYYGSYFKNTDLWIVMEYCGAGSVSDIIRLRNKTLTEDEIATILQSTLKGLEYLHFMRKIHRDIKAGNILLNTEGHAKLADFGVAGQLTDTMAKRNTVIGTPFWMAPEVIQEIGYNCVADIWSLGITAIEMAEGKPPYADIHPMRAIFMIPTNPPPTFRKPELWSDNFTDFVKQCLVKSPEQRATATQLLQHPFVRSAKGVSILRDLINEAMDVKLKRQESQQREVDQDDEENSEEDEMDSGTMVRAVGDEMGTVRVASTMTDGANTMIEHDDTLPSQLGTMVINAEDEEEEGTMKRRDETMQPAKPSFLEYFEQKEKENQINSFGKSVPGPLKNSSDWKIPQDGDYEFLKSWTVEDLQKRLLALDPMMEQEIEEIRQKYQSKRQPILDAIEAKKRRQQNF
# [17] = molecular target: T4, Serine/threonine-protein kinase 4 (Homo sapiens); settings: at 1 µM
# [18] = molecular target: T5, Serine/threonine-protein kinase 3 (Homo sapiens) (UniProt Q13188); settings: at 0.1 µM
# T5 sequence (whole entry): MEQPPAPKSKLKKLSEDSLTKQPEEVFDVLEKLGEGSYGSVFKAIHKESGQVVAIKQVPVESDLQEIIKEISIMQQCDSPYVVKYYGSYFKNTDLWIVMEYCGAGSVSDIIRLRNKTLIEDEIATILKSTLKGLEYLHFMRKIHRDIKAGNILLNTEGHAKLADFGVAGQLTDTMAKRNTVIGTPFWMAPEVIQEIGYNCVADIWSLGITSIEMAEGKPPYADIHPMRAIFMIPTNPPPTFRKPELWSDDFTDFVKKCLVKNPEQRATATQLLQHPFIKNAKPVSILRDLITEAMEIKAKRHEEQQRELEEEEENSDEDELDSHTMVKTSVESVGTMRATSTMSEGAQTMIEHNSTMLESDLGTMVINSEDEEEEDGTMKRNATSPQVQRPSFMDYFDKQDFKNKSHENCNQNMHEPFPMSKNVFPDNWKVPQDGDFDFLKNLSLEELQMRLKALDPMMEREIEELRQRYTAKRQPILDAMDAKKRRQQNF
# [19] = molecular target: T5, Serine/threonine-protein kinase 3 (Homo sapiens); settings: at 1 µM
# [20] = molecular target: Serine/threonine-protein kinase 26 (Homo sapiens) (UniProt Q9P289); settings: at 0.1 µM
# Serine/threonine-protein kinase 26 (Homo sapiens), sequence (Q9P289 2-416 limits assumed): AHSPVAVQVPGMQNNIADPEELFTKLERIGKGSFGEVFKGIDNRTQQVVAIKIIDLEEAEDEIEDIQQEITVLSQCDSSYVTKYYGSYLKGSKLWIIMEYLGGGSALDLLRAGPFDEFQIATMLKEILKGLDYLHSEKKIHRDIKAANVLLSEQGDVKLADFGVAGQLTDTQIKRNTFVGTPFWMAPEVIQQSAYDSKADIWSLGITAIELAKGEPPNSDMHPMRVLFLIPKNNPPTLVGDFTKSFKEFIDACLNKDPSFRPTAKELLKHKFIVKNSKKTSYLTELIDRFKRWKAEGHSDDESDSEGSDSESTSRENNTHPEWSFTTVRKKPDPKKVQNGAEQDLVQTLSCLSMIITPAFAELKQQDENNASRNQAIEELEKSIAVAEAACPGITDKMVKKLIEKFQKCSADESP
# Mitogen-activated protein kinase kinase kinase kinase 4 (Homo sapiens), sequence (O95819 2-1239 limits assumed): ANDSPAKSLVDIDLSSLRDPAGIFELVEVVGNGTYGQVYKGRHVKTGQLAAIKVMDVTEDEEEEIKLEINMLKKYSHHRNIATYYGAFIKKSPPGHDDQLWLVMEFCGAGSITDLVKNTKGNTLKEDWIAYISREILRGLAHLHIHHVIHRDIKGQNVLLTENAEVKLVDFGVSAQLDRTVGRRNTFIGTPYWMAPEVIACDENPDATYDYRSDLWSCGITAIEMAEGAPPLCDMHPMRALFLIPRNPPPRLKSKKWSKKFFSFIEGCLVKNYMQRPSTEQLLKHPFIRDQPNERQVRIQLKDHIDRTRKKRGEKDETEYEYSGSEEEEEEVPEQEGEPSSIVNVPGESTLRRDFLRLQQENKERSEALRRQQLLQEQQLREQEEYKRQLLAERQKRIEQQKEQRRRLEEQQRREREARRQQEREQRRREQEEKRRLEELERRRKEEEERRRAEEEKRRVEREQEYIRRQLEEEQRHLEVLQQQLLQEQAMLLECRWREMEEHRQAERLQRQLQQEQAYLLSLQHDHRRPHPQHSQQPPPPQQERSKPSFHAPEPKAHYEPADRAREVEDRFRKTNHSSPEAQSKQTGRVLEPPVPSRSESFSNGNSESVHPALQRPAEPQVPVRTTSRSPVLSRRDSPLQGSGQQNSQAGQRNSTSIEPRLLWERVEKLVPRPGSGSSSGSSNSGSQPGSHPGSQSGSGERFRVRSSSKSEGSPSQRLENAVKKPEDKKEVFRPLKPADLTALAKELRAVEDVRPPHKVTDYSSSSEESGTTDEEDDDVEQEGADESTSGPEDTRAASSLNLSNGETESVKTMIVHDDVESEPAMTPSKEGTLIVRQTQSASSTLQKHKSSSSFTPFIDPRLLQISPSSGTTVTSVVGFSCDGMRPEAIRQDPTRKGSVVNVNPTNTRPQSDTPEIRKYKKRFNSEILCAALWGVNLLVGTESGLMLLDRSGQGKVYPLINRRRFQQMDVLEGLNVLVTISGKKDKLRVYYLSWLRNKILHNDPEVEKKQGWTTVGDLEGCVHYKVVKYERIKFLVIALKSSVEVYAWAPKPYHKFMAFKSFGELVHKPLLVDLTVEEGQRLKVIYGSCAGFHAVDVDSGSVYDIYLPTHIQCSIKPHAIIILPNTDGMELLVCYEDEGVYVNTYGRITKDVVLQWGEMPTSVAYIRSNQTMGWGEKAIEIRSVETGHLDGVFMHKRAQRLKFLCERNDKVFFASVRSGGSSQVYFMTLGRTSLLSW
# Aurora kinase B (Homo sapiens), sequence (Q96GD4 whole entry): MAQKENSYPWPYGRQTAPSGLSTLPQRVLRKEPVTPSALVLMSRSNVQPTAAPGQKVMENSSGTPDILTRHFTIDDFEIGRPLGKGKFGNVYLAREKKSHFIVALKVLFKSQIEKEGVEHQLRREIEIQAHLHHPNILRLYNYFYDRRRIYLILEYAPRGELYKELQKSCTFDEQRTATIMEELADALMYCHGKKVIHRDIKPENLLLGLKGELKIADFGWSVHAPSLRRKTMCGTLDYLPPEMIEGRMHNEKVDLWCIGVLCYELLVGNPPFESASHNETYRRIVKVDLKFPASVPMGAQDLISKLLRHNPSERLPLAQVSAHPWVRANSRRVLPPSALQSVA
# Serine/threonine-protein kinase 10 (Homo sapiens), sequence (O94804 whole entry, looked up): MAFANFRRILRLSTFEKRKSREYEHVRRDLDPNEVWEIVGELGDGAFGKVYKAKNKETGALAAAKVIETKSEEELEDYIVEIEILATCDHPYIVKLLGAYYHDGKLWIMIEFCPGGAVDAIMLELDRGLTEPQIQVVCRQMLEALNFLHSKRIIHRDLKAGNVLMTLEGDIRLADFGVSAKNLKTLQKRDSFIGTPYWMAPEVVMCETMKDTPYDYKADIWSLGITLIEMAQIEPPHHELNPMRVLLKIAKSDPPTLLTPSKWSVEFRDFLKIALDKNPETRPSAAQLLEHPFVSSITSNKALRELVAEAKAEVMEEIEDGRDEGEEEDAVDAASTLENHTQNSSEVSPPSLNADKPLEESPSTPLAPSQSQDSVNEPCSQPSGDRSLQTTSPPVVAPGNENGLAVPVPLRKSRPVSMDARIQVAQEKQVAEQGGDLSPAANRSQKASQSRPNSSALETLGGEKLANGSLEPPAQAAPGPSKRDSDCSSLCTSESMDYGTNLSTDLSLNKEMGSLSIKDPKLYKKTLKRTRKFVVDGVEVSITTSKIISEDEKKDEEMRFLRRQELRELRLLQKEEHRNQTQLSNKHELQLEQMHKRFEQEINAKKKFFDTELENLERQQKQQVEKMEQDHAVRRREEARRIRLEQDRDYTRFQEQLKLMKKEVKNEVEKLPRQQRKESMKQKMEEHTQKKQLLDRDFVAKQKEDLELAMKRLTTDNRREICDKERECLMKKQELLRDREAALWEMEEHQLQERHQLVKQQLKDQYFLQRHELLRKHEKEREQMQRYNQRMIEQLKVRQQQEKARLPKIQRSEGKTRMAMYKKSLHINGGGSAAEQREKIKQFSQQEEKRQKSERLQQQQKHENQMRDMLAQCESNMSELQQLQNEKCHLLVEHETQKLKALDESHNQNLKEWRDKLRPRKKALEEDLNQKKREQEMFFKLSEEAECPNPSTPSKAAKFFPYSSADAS
# Misshapen-like kinase 1 (Homo sapiens), sequence (Q8N4C8 whole entry, looked up): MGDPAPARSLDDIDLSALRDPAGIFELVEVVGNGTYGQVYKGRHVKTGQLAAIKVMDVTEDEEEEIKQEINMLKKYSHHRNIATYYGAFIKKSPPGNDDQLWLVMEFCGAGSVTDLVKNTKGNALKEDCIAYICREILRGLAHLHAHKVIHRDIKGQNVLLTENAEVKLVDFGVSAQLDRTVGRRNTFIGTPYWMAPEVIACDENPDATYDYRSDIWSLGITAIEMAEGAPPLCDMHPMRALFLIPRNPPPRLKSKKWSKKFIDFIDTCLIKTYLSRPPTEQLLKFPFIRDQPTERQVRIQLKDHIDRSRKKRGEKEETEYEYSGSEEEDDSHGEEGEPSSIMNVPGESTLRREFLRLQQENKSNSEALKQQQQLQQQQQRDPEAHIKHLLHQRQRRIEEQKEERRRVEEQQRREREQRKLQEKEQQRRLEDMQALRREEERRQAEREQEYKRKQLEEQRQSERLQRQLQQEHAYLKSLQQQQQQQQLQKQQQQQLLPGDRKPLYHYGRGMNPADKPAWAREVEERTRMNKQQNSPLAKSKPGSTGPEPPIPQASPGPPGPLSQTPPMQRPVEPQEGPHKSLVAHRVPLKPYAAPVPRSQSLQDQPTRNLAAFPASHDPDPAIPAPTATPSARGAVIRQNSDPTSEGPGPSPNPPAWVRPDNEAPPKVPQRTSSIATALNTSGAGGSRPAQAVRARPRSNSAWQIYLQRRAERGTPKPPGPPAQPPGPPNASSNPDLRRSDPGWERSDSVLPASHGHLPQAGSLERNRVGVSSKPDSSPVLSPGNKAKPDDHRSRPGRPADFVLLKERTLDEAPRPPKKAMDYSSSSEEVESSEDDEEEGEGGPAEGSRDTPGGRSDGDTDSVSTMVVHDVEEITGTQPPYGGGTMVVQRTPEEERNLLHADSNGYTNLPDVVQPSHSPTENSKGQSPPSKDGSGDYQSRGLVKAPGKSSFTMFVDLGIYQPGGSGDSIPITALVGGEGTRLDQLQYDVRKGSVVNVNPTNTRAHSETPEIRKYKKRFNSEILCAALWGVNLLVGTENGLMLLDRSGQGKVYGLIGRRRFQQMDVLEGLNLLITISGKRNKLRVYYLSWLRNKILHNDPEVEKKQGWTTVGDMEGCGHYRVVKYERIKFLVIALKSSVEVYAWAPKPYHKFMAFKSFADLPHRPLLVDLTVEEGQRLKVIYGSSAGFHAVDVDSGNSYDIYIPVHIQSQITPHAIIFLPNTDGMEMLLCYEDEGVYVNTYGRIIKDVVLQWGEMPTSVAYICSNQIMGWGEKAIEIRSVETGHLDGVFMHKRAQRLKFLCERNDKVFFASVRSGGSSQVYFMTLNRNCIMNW
# Dual specificity mitogen-activated protein kinase kinase 1 (Homo sapiens), sequence (Q02750 whole entry): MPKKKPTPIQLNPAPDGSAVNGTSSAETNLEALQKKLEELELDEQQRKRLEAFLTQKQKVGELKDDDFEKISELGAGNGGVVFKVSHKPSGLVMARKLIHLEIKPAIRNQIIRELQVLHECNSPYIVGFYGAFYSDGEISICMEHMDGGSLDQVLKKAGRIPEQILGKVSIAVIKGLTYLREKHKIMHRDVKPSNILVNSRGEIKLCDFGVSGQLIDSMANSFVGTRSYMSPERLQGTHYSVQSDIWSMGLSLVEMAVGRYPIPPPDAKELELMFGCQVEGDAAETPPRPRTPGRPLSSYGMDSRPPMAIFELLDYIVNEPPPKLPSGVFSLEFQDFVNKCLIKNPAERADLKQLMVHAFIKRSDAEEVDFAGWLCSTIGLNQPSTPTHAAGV
Structure (SMILES),inhibition [1],inhibition [2],inhibition [3],inhibition [4],inhibition [5],inhibition [6],inhibition [7],inhibition [8],inhibition [9],inhibition [10],inhibition [11],inhibition [12],inhibition [13],inhibition [14],inhibition [15],inhibition [16],inhibition [17],inhibition [18],inhibition [19],inhibition [20]
COc1ccc(CNC(=O)c2ccc(-c3cc(-c4nnc(C)o4)ccc3C)cc2)cc1,4.73%,5.79%,6.54%,2.85%,-5.63%,13.2%,20.7%,4%,6.93%,3.14%,16.3%,3.35%,0.16%,3.36%,12.7%,7.99%,14.7%,6.56%,13.6%,3.07%
Clc1ccc(-c2nn3ncccc3c2-c2ccnc(Nc3ccccc3)n2)cc1,25.5%,3.6%,20.2%,1.35%,36.1%,4.2%,40.8%,1.09%,5.08%,5.07%,39.9%,1.32%,2.28%,5.91%,33%,0.77%,0.46%,-0.25%,-0.67%,1.4%
CCN1CCC(CC(=O)Nc2n[nH]c3nnc(-c4cccc(F)c4F)cc23)CC1,2.34%,0.22%,4.4%,1.43%,4.58%,3.88%,4.08%,0.29%,5.3%,2.42%,3.87%,2.23%,2.45%,3.67%,4.07%,2.83%,6.13%,3.62%,5.19%,0.66%
NC(=O)c1sc(-n2cnc3ccc(C(F)(F)F)cc32)cc1OCc1ccccc1Br,5.5%,2.77%,5.43%,-0.7%,-6.73%,9.21%,26%,0.79%,8.19%,4.62%,10.4%,4.95%,5.45%,4.02%,11%,2.27%,3.83%,3.43%,4.74%,-0.65%
CCn1c(-c2nonc2N)nc2ccccc21,7.95%,0.55%,5.64%,-0.58%,11.2%,2.59%,6.5%,0.98%,3.67%,4.69%,22.5%,4.06%,4.74%,5.52%,13.2%,5.56%,7.11%,6.31%,5.79%,-1.3%
CCCN(CCS(C)(=O)=O)Cc1ccc(-c2ccc3ncnc(Nc4ccc(OCc5cccc(F)c5)c(Cl)c4)c3c2)o1,11.8%,3.11%,8.39%,1.17%,5.04%,2.22%,5.54%,0.84%,2.9%,1.66%,11.1%,1.53%,1.76%,2.96%,7.61%,2.67%,4.13%,0.87%,2.11%,0.58%
COc1ccc(-c2cc3c(N)ncnc3o2)cc1,1.33%,-0.85%,11.7%,1.13%,16.7%,-1.35%,0.33%,2.31%,4.72%,2%,9.41%,-0.07%,1.35%,1.42%,6.5%,-2%,-0.96%,-3.02%,-0.72%,1.44%
c1ccc(-c2nc3n(c2-c2ccc4c(c2)OCO4)CCC3)nc1,2.32%,1.52%,2.28%,0.37%,-3.23%,-0.05%,3.42%,2.19%,2.78%,2.84%,6.59%,1.98%,1.68%,3.49%,6.24%,0.85%,1.63%,1.29%,1.9%,0.34%
CC1=C(C(=O)Nc2cc(Cl)c3[nH]ncc3c2)C(c2ccc(C(F)(F)F)cc2)CC(=O)N1 (stereo not given),16.6%,2.95%,10%,0.68%,7.15%,6.25%,7.45%,2%,3.92%,2.89%,10.2%,9.84%,35.5%,4.68%,9.18%,3.11%,5.19%,1.89%,4.7%,0.06%
[O-][S+]1CCN(Cc2ccc(-c3ccc4ncnc(Nc5ccc(OCc6cccc(F)c6)c(Cl)c5)c4c3)o2)CC1,4.74%,4.97%,9.46%,0.94%,6.06%,9.61%,15.9%,1.81%,5.19%,7.46%,9.56%,5.35%,4.93%,7.98%,8%,6.28%,8.16%,8.11%,9.49%,0.51%
Cc1ccc(O)cc1Nc1ccnc2cc(-c3ccccn3)ccc12,17.7%,9.57%,43.9%,6.76%,60.6%,11.1%,47.6%,3.74%,26.4%,26.7%,75.5%,6.05%,4.87%,21.3%,65.2%,7.99%,8.81%,8.56%,6.61%,-2.79%
COC(=O)Nc1nc2ccc(Oc3ccc(NC(=O)Nc4cccc(Cl)c4)cc3)cc2[nH]1,0.65%,16%,22.7%,16.6%,35.3%,14.1%,27.1%,0.77%,7.45%,0.19%,3.87%,1.15%,0.9%,2.55%,4.97%,2.25%,1.87%,3.48%,4.19%,-1.11%
CCn1c(-c2nonc2N)nc2c(C#CC(C)(C)O)ncc(OC3CCNCC3)c21,0.96%,2.65%,1.85%,1.48%,3.1%,3.27%,11.2%,2.3%,3.12%,2.72%,6.21%,1.98%,3.44%,4.48%,5.83%,1.6%,4.54%,3.55%,6.04%,0.64%

# Source: ChEMBL document CHEMBL1961873, “Compounds: GSK PKIS; Assays: Nanosyn kinase panel” (2012)
